Measured values reported in a collection of fitness landscapes (doi:10.1126/science.1257360).
In all, about 140,000 sequences were measured (“enrichment ratio after two sorts for PhoP signalling”: median about 0, highest 2% from about 11 on). The sample holds the highest values, similar sequences and a random draw of the others, so the mix is not that of the screen.

B1: PhoQ; a variant is named by its letters at X, in order, P23837 (parent)
chain: MKKLLRLFFPLSLRVRFLLATAAVVLVLSLAYGMVALIGYSVSFDKTTFRLLRGESNLFYTLAKWENNKLHVELPENIDKQSPTMTLIYDENGQLLWAQRDVPWLMKMIQPDWLKSNGFHEIEADVNDTSLLLSGDHSIQQQLQEVREDDDDAEMTHSVAVNVYPATSRMPKLTIVVVDTIPVELKSSYMVWSWFIYVLSANLLLVIPLLWVAAWWSLRPIEALAKEVRELEEHNRELLNPATTRELTSLVRNLNRLLKSERERYDKYRTTLTDLTHSLKTPLXXLQXXLRSLRSEKMSVSDAEPVMLEQISRISQQIGYYLHRASMRGGTLLSRELHPVAPLLDNLTSALNKVYQRKGVNISLDISPEISFVGEQNDFVEVMGNVLDNACKYCLEFVEISARQTDEHLYIVVEDDGPGIPLSKREVIFDRGQRVDTLRPGQGVGLAVAREITEQYEGKIVAGESMLGGARMEVIFGRQHSAPKDE

Variants of: B1
Assay: enrichment ratio after two sorts for PhoP signalling (ratio (wild type AVST 3.29)); higher = more functional
Settings: with PhoP (E. coli)

Variant | enrichment ratio
LKST | ≤ 0.25
GVIN | ≤ 0.25
MQIN | ≤ 0.25
QHSN | ≤ 0.25
YAPD | ≤ 0.25
QLGK | 3.11
MDFQ | ≤ 0.25
YRCM | ≤ 0.25
SSCM | 19
YSCK | ≤ 0.25
YSCM | 12.8
VNCM | 4.53
SSCK | 4.35
AINP | ≤ 0.25
SWTQ | ≤ 0.25
HGMH | ≤ 0.25
NHMH | ≤ 0.25
TGMH | 14.5
AGMH | 26
AYMH | ≤ 0.25
AHMH | ≤ 0.25
RGMH | ≤ 0.25
AGWR | ≤ 0.25
THMH | 13.2
PWRH | ≤ 0.25

Variant | enrichment ratio
DSMV | ≤ 0.25
ALNP | ≤ 0.25
ILLI | ≤ 0.25
IWRF | ≤ 0.25
LDDP | ≤ 0.25
ALCF | 13.2
AMCF | 12.3
WICF | ≤ 0.25
NICF | ≤ 0.25
NHCF | ≤ 0.25
SHCF | 7.35
MMCF | ≤ 0.25
AKCF | 1.73
AICF | 13.5
PLCF | ≤ 0.25
NMCF | ≤ 0.25
THCF | 17.5
IASH | ≤ 0.25
FYVH | ≤ 0.25
ESKG | ≤ 0.25
WMCQ | ≤ 0.25
VWMT | ≤ 0.25
PQSG | ≤ 0.25
VPYN | ≤ 0.25
AAPG | ≤ 0.25

Variant | enrichment ratio
DMIH | ≤ 0.25
MFGN | ≤ 0.25
IQAI | ≤ 0.25
SQAI | 15.1
SAAI | 7.86
SKPA | ≤ 0.25
SKFA | ≤ 0.25
SLAI | 15.7
VLAI | ≤ 0.25
SKAI | 14
WLAI | ≤ 0.25
YGYC | ≤ 0.25
YRGI | ≤ 0.25
YDSS | ≤ 0.25
AHPL | ≤ 0.25
RPNK | ≤ 0.25
DPLE | ≤ 0.25
SQLE | 16.5
QELE | ≤ 0.25
SSLE | 12
KYLE | ≤ 0.25
SPLE | ≤ 0.25
SFLE | ≤ 0.25
NELE | ≤ 0.25
FELE | 20.4

Variant | enrichment ratio
SEVE | 6.62
SELE | 21.5
KSLE | ≤ 0.25
LDMG | ≤ 0.25
LDRD | ≤ 0.25
SKTY | ≤ 0.25
FKIR | ≤ 0.25
PKAM | ≤ 0.25
NVYD | ≤ 0.25
IGIE | ≤ 0.25
KYVT | ≤ 0.25
PQLS | ≤ 0.25
PYIW | ≤ 0.25
YTLE | 3.23
GYLE | ≤ 0.25
GTLE | 14.3
LTLE | ≤ 0.25
GQLE | 14.3
WQLE | ≤ 0.25
TWHD | ≤ 0.25
YYAE | ≤ 0.25
KCKS | ≤ 0.25
HTMI | 1.06
WRCP | ≤ 0.25
FWNS | ≤ 0.25

Variant | enrichment ratio
AVSH | 12.4
AVMH | 11.8
AVWM | ≤ 0.25
AVGM | 3.94
AVWR | ≤ 0.25
AVTH | 9.18
AVCC | 8.73
AVTM | 12.4
AVAM | 3.19
AVPM | 1.53
AVCK | 16.2
AVCV | 5.84
MFGF | ≤ 0.25
LYKG | ≤ 0.25
ASIY | 3.82
VFVG | ≤ 0.25
DYAM | ≤ 0.25
DHDS | ≤ 0.25
AVCM | 15.4
AVCH | 13
NVCH | ≤ 0.25
AVTI | 10.4
PVCG | ≤ 0.25
AVCG | 16
NVCM | ≤ 0.25

Variant | enrichment ratio
NVCG | ≤ 0.25
AVAH | 13.4
FVCM | 2.91
TVAH | 3.22
AVAT | ≤ 0.25
DWKH | ≤ 0.25
QWAC | ≤ 0.25
PYDI | ≤ 0.25
SRND | ≤ 0.25
DGIY | ≤ 0.25
KFTT | ≤ 0.25
MWVS | ≤ 0.25
NKPN | ≤ 0.25
STYR | ≤ 0.25
AVCE | ≤ 0.25
AVCS | 8.99
AVCI | 21.8
RVVQ | ≤ 0.25
VRPL | ≤ 0.25
IQLV | ≤ 0.25
AEIV | 4.76
ACVQ | 2.26
AEIQ | 24.4
AQIQ | 27.9
AEIE | ≤ 0.25

Variant | enrichment ratio
AQHP | ≤ 0.25
AEHP | ≤ 0.25
ACIQ | 11.8
AEFQ | 3.73
ACHP | ≤ 0.25
AQQQ | ≤ 0.25
AEIA | 15.4
KAHK | ≤ 0.25
LFVQ | ≤ 0.25
MTRG | ≤ 0.25
YDCD | ≤ 0.25
TFDY | ≤ 0.25
SERL | ≤ 0.25
WHLP | ≤ 0.25
KMMG | ≤ 0.25
AEIT | 2.48
AEYL | 6.74
AEIS | 10.8
ADIQ | 21.4
AEPM | 0.861
AEII | 16.4
AHIQ | ≤ 0.25
AEIM | 15.7
AENL | ≤ 0.25
AKIQ | ≤ 0.25

Variant | enrichment ratio
AEIL | 28.2
THTQ | 1.45
EWAP | ≤ 0.25
GFIS | ≤ 0.25
LHFN | ≤ 0.25
NVLT | ≤ 0.25
SCYK | ≤ 0.25
DWIV | ≤ 0.25
KRHG | ≤ 0.25
NHPL | ≤ 0.25
KIDW | ≤ 0.25
GARI | ≤ 0.25
QYLE | ≤ 0.25
FEPL | ≤ 0.25
QPSM | ≤ 0.25
QSSM | 15.9
QDSM | ≤ 0.25
TPSM | ≤ 0.25
QQSM | 13.3
QRSM | ≤ 0.25
